Data: ChEMBL document CHEMBL1961873, “Compounds: GSK PKIS; Assays: Nanosyn kinase panel” (2012)

Key:
[1] = biological target: Rho-associated protein kinase 1 (Homo sapiens) (UniProt Q13464); settings: at 1 µM;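 also: reported values are mean percent inhibition of ROCK1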
[2] = biological target: Rho-associated protein kinase 2 (Homo sapiens) (UniProt O75116); settings: at 0.1 µM
[3] = biological target: Rho-associated protein kinase 2 (Homo sapiens) (UniProt O75116); settings: at 1 µM
[4] = biological target: Ribosomal protein S6 kinase alpha-1 (Homo sapiens) (UniProt Q15418); settings: at 0.1 µM
[5] = biological target: Ribosomal protein S6 kinase alpha-1 (Homo sapiens) (UniProt Q15418); settings: at 1 µM
[6] = biological target: Ribosomal protein S6 kinase alpha-3 (Homo sapiens) (UniProt P51812); settings: at 0.1 µM
[7] = biological target: Ribosomal protein S6 kinase alpha-3 (Homo sapiens) (UniProt P51812); settings: at 1 µM
[8] = biological target: Ribosomal protein S6 kinase alpha-2 (Homo sapiens) (UniProt Q15349); settings: at 0.1 µM
[9] = biological target: Ribosomal protein S6 kinase alpha-2 (Homo sapiens) (UniProt Q15349); settings: at 1 µM
[10] = biological target: Ribosomal protein S6 kinase alpha-6 (Homo sapiens) (UniProt Q9UK32); settings: at 0.1 µM;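 also: reported value is the mean inhibition of RSK4, from the GSK PKIS kinase inhibitor screen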

Sequence of Rho-associated protein kinase 1 (Homo sapiens) (Q13464 2-1354 limits assumed): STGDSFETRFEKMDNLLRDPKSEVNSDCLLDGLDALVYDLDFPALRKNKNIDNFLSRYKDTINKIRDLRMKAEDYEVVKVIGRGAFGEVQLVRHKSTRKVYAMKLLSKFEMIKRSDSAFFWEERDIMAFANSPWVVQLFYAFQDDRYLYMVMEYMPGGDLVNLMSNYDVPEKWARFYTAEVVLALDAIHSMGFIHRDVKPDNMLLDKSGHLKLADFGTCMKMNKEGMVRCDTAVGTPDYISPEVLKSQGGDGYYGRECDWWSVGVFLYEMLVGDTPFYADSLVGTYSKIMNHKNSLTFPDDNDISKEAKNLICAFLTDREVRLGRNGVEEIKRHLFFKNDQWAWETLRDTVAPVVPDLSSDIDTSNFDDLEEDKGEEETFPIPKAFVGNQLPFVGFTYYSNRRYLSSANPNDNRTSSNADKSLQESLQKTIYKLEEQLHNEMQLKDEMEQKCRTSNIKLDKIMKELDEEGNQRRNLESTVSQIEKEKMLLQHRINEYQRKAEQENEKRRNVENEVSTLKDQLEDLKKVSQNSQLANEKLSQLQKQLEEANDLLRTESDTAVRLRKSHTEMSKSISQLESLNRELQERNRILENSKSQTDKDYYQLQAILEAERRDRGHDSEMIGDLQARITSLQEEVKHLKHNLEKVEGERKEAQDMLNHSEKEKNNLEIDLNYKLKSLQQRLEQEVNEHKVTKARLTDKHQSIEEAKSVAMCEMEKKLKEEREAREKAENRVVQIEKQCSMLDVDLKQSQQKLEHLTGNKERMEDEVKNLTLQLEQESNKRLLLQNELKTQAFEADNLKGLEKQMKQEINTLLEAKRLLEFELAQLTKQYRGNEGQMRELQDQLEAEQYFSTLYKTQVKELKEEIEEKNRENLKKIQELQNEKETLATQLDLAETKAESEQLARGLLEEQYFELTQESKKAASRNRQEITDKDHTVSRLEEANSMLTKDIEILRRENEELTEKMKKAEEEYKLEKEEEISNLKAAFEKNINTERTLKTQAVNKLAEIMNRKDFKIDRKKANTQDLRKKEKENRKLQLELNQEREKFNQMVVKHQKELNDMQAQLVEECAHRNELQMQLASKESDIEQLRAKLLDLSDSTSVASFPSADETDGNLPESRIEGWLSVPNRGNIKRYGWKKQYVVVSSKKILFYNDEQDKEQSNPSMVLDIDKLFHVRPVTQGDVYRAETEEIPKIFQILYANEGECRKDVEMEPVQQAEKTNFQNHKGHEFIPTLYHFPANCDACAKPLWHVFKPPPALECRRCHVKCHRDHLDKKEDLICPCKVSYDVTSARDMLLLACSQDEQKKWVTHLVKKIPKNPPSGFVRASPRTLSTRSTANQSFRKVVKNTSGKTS
Sequence of Ribosomal protein S6 kinase alpha-3 (Homo sapiens) (P51812 whole entry): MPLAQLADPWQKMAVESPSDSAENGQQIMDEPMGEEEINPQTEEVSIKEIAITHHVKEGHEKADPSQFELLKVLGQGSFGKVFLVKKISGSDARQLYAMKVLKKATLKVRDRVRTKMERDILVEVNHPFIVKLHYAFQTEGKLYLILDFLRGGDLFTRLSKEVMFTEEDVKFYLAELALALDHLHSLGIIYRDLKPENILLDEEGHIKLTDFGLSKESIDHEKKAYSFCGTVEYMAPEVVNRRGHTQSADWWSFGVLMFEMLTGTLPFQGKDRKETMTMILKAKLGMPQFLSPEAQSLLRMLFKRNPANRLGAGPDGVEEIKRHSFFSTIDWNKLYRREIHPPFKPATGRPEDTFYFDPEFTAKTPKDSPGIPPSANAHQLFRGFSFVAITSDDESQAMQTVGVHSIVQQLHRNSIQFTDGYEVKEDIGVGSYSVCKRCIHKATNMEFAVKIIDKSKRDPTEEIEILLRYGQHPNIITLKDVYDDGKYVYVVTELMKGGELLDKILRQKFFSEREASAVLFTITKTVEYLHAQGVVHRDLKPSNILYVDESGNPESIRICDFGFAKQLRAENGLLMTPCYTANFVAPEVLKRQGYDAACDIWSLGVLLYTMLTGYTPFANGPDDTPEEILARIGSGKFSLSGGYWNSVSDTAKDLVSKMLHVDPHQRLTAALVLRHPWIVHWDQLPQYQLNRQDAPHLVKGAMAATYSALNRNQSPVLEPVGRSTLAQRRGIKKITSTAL
Sequence of Ribosomal protein S6 kinase alpha-2 (Homo sapiens) (Q15349 whole entry): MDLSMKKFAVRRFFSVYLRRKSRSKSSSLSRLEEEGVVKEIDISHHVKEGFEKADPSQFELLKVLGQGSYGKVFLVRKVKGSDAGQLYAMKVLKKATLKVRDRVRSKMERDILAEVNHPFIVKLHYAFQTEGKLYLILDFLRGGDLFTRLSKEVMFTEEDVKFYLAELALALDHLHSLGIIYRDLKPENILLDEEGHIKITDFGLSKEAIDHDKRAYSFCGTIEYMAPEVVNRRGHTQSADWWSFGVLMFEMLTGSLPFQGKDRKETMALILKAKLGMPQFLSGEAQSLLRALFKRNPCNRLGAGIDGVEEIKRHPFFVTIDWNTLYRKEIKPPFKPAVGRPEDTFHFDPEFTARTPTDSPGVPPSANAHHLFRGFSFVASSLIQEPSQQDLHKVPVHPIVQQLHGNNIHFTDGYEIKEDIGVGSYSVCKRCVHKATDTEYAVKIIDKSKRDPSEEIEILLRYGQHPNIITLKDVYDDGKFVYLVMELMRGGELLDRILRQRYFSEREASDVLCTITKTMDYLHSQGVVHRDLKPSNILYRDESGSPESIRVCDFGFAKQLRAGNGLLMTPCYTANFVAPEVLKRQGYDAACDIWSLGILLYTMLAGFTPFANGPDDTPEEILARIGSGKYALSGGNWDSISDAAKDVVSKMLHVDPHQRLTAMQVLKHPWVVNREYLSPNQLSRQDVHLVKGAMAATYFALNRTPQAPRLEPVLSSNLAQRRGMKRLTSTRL
Sequence of Rho-associated protein kinase 2 (Homo sapiens) (O75116 whole entry, looked up): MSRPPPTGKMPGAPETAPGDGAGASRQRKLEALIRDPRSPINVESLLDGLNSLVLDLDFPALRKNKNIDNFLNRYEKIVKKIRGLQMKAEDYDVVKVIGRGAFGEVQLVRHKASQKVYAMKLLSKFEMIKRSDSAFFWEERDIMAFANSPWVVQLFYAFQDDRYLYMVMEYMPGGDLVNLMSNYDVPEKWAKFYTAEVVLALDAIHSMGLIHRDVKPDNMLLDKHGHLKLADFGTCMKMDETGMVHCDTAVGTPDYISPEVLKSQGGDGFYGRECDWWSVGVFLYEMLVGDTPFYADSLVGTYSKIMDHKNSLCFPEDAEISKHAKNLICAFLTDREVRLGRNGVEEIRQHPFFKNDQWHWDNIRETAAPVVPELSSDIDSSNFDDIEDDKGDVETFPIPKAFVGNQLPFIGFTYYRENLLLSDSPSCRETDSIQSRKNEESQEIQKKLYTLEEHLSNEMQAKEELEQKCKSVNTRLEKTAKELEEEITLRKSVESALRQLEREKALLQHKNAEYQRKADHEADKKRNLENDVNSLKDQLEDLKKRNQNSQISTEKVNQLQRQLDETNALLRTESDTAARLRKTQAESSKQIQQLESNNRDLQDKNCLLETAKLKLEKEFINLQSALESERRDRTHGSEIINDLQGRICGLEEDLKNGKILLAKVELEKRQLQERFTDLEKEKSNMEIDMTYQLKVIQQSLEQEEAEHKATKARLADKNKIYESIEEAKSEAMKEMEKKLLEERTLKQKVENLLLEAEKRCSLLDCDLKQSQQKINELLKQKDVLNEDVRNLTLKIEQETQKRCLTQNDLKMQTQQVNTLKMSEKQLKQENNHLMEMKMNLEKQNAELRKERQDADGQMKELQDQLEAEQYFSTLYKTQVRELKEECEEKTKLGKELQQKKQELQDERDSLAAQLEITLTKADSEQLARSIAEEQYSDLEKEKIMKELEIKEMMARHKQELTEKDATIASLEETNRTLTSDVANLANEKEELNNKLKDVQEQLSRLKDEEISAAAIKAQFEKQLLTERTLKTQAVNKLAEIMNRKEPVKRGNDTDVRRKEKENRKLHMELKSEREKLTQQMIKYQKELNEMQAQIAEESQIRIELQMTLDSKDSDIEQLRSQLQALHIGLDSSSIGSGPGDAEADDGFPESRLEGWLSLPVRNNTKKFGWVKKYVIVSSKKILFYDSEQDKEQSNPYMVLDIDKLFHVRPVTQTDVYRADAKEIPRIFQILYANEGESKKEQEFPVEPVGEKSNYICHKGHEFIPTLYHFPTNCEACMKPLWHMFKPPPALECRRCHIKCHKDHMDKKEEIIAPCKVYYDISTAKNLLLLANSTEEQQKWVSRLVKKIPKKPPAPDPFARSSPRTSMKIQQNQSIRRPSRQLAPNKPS
Sequence of Ribosomal protein S6 kinase alpha-1 (Homo sapiens) (Q15418 whole entry): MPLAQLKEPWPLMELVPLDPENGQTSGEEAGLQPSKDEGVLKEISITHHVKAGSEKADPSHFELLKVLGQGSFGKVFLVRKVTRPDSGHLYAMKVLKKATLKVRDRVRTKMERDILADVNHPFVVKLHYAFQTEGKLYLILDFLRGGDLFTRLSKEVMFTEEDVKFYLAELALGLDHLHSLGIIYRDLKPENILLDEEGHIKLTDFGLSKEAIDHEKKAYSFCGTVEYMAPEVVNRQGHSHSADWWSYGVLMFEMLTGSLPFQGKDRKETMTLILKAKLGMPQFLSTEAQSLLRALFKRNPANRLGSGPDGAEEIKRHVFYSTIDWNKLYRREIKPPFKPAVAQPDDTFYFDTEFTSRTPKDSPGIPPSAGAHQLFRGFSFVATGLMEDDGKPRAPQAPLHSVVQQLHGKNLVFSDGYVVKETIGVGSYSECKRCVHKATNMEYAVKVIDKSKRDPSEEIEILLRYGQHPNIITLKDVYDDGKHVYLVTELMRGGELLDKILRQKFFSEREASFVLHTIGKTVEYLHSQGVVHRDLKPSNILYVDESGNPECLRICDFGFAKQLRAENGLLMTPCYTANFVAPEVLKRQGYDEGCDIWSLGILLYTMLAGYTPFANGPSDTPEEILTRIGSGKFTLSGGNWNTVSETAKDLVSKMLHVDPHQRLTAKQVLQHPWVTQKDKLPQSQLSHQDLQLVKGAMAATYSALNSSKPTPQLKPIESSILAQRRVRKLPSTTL

SMILES | inhibition [1] [%] | inhibition [2] [%] | inhibition [3] [%] | inhibition [4] [%] | inhibition [5] [%] | inhibition [6] [%] | inhibition [7] [%] | inhibition [8] [%] | inhibition [9] [%] | inhibition [10] [%]
C/C(Nc1ccc(S(N)(=O)=O)cc1)=C1/C(=O)Nc2ccccc21 | 5.13 | 2.95 | 9.54 | 1.62 | 14.5 | 1.49 | 14.6 | 2.22 | 23.4 | 2.94
NC(=O)c1ccc(Oc2nccc(-c3c(-c4ccc(F)cc4)ncn3C3CCNCC3)n2)cc1 | 3.99 | 3.87 | 4.42 | 2.06 | 1.84 | -0.35 | 0.53 | 3.21 | 4.43 | 1.77
COc1cc(Nc2ncc3c(C)nc(-c4cccc(Oc5ccccc5)c4)n3n2)cc(OC)c1OC | 1.17 | 0.99 | -0.91 | 1.56 | 7.14 | 0.9 | 8.61 | 2.77 | 14.4 | 2.59
Fc1ccc(-c2nc3n(c2-c2ccncc2)CCS3)cc1 | 4.54 | 2.98 | 5.06 | 3.03 | 2.88 | 1.5 | 1.71 | 3.31 | 4.36 | 2.72
NC(=O)Cc1ccccc1Oc1nccc(-c2c(-c3ccc(F)cc3)ncn2C2CCNCC2)n1 | 1.73 | -0.06 | 0.19 | 1.2 | 0.63 | 0.99 | 1.35 | 1.2 | 3.57 | 1.6
Cc1ccc(NC(=O)c2ccoc2)cc1-c1ccc(C(=O)NCC2CC2)cc1 | -0.4 | 0.78 | -1.14 | 1.06 | 0.4 | -0.62 | 0.11 | 2 | 1.72 | -0.1
COc1ccc2cc(-c3c(-c4ccncc4)nc(-c4ccc([S+](C)[O-])cc4C)n3C)ccc2c1 (stereo not given) | -0.59 | -0.57 | -0.64 | -0.66 | -1.48 | -0.38 | -0.28 | 0.02 | -0.67 | -0.13
COc1cc2ncn(-c3cc(OCc4ccccc4C(F)(F)F)c(C(C)=O)s3)c2cc1OC | 2.18 | 1.87 | 2.95 | 1.38 | 2.01 | 0.97 | 1.14 | 2.48 | 2.5 | 1.64
CN(C)CCOc1ccc(-c2cc(-c3ccc4c(c3)CCC4=NO)c(-c3ccncc3)o2)cc1 | -1.5 | -2.12 | -0.39 | -0.55 | -1.02 | -0.48 | -0.08 | -0.08 | 0.83 | -0.45
CCS(=O)(=O)c1ccc(OC)c(Nc2ncc(-c3ccccc3Cl)o2)c1 | -0.3 | 1.15 | 2.53 | 1.95 | 5.76 | 0.57 | 4.01 | 0.2 | 4.26 | 2.01
COc1cccc(-n2cnc3c(N/N=C/c4ccncc4)ncnc32)c1 | 1.07 | 3.27 | 6.91 | 2.62 | 4.66 | 2.12 | 4.76 | -0.37 | 0.82 | -0.06
CCC(=O)Nc1ccc(C)c(-c2ccc(C(=O)NCC3CC3)cc2)c1 | 4.2 | 2.63 | 3.64 | 0.56 | 0.53 | 0.82 | 0.79 | 1.75 | 2.09 | 0.01
COc1cc2ncn(-c3cc(OCCc4ccccc4)c(C(N)=O)s3)c2cc1OC | 0.3 | 0.94 | -1.5 | 0.33 | -0.89 | 0.83 | 0.32 | 1.71 | 1.86 | 1.48
O=C(Nc1n[nH]c2nc(-c3ccc(O)cc3)c(Br)cc12)C1CC1 | 1.33 | 4.18 | 6.43 | 7.28 | 33 | 10.3 | 44.8 | 22.4 | 70.6 | 16.4
Fc1ccc(-c2ncn(C3CCNCC3)c2-c2ccnc(Oc3ccc4c(c3)OCO4)n2)cc1 | 5.2 | 4.88 | 8.46 | 1.84 | 3.67 | -0.4 | 2.18 | 2.81 | 4.39 | 0.63
O=C(Nc1ccc(Oc2ccc3[nH]c(NC(=O)c4ccccc4)nc3c2)cc1)Nc1cc(C(F)(F)F)ccc1F | 6.36 | 3.35 | 8.83 | 1.17 | 5.03 | 0.81 | 1.47 | 3.12 | 20.5 | 1.69
COc1cc2ncn(-c3cc(OCc4cccs4)c(C(N)=O)s3)c2cc1OC | 2.63 | 3.91 | 11.3 | 4.14 | 12.6 | 3.71 | 11.8 | 2.98 | 9.31 | 1.53

SMILES | inhibition [1] [%] | inhibition [2] [%] | inhibition [3] [%] | inhibition [4] [%] | inhibition [5] [%] | inhibition [6] [%] | inhibition [7] [%] | inhibition [8] [%] | inhibition [9] [%] | inhibition [10] [%]
Fc1ccc(-c2ncn(CCCN3CCOCC3)c2-c2ccncc2)cc1 | -0.82 | 0.06 | -4.4 | -1.49 | -3.25 | 0.33 | -0.73 | 0.61 | -0.22 | 0.43
COc1ccc2ncn(-c3cc(O[C@H](C)c4ccccc4Cl)c(C(N)=O)s3)c2c1 | 2.68 | 1.42 | 2.59 | -0.02 | 0.44 | -1.13 | -0.23 | 1.47 | 1.88 | 0.03
Fc1ccc(-c2ncn(C3CCNCC3)c2-c2ccnc(Oc3ccc(F)c(F)c3)n2)cc1 | 6.19 | 1.74 | 5.45 | 0.34 | 2.83 | -0.47 | 1.32 | 2.41 | 2.42 | 0.29
CCS(=O)(=O)c1ccc(OC)c(Nc2ncc(-c3cccc(-c4ccccc4F)c3)o2)c1 | 1.4 | 1.1 | 1 | 0.18 | 1.38 | 0.3 | 0.84 | 0.3 | 2.3 | -0.01
CNC(=O)c1cncc(/C=C/c2c(C)cccc2C)c1 | 0.33 | 1.01 | 1.34 | 1.16 | 0.45 | 0.6 | -0.28 | 1.22 | 0.63 | 0.47
O=C(NCC1CC1)c1ccc(-c2cccc(C(=O)NC3CC3)c2)cc1 | 2.85 | 2.43 | 1.11 | -0.06 | 0.15 | 0.89 | -1.16 | 0.67 | 0.58 | 0.55
Fc1ccc(-c2ncn(C3CCNCC3)c2-c2ccnc(Oc3ccc(Oc4ccccc4)cc3)n2)cc1 | 1.68 | 2.53 | 3.69 | 3.01 | 2.7 | 1.73 | 2.37 | 3.61 | 3.8 | 2.38
Cc1nnc(-c2ccc(C)c(-c3ccc(C(=O)NCc4ccc(Cl)cc4)cc3)c2)o1 | 2.48 | 3.86 | 5.72 | 2.78 | 2.72 | 2 | 2.89 | 3.07 | 3.77 | 1.59
COc1ccc2cc(-c3c(-c4ccncc4)nc(-c4ccc(S(C)(=O)=O)cc4C)n3C)ccc2c1 | 10.6 | 10.5 | 12.3 | 6.01 | 9.72 | 4.66 | 9.83 | 3.42 | 3.72 | 1.53
FC(F)(F)c1cccc(Nc2nccc(-c3cnn4nc(-c5ccccc5)ccc34)n2)c1 | 0.48 | 1.21 | 0.98 | 1.01 | 1.56 | 1.05 | 1.35 | 1.39 | 2.04 | 1.3
COC(=O)Nc1nc2ccc(Sc3ccc(NC(=O)Nc4cc(C(F)(F)F)ccc4F)cc3)cc2[nH]1 | -0.72 | 0.53 | -0.19 | -0.4 | 0.24 | -0.27 | -1.87 | 47.7 | 2.97 | 48.6
O=C(Nc1n[nH]c2cc(-c3cc(F)ccc3F)ccc12)C1CC1 | 2.49 | 1.39 | 2.28 | 0.64 | 0.86 | 0.31 | 1.63 | 1.04 | 3.43 | -0.13
O=C(Nc1n[nH]c2cc(-c3ccccc3)ccc12)C1CC1 | 1.05 | 2.59 | 0.78 | 0.84 | 1.81 | 1.2 | 0.07 | 3.06 | 3.36 | 3
c1ccc(Oc2ccc(Nc3ncc(-c4ccccc4)o3)cc2)cc1 | 4.29 | 4.32 | 4.11 | 1.98 | 3.12 | 0.81 | 1.91 | 0.83 | 1.55 | 0.67
NC(=O)c1cc(-c2ccncc2)cc(-c2ccccc2)c1N | 6.72 | 3.44 | 9.1 | 1.01 | -1.21 | 1.46 | 1.47 | 3.07 | 2.57 | 2.79
CN1CCN(CCCNc2nc3ccc(Oc4ccc(NC(=O)Nc5cc(C(F)(F)F)ccc5F)cc4)cc3[nH]2)CC1 | 3.23 | 0.43 | 0.51 | 1.08 | -1.68 | 1.52 | -0.48 | 0.97 | 2.27 | 1.31
NS(=O)(=O)c1ccc(N/N=C2\C(=O)Nc3ccc(-c4cnco4)cc32)cc1 | 37.6 | 16.3 | 58.3 | -0.32 | 3.8 | -1 | 2.65 | 1.5 | 7.28 | 0.03
